Screens deposited in PubChem BioAssay by National Center for Advancing Translational Sciences (NCATS).
ELG1 DNA repair = ELG1-dependent DNA repair inhibition. AID 504467. 330,000 tested, 2.3% active. HEK293T ELG1-luciferase reporter, luminescence, 16 h; DNA damage induced by 5-fluorouridine. Potency, µM (highest dose often 46.1 µM), inactives show at the top dose activity change, negative = inhibition, most hits filed as inhibitors; also: % is scaled to controls: 0 for no effect and ±100 for the full control effect; nearly all actives have a fitted effect of over 55% in size
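In this reporter screen, reduction of luminescence relative to DMSO vehicle indicated activity. Compounds and 5-fluorouridine were added together to 2,000 cells per well, incubated for 16 hr at 37 °C, then developed with ONE-Glo.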
KB-3-1 cytotox = kills parental KB-3-1 adenocarcinoma cells | KB-3-1 viability, CellTiter-Glo ATP luminescence, 72 h | 400,000 tested, 1.4% active | Potency, µM (titrated, usually from 46.1 µM), usual class: cytotoxic; also: % is scaled to controls: 0 for no effect and ±100 for the full control effect; nearly all actives have a fitted effect of over 60% in size
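Parental KB-3-1 viability, qHTS format: 72 h compound exposure, 37 °C; CellTiter-Glo; media-only wells and DMSO plates as controls; concentration-effect fits on corrected data.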
KB-V1 cytotox = KB-V1 MDR subline cytotoxicity; KB-V1 MDR cells viability, CellTiter-Glo, 72 h; Potency, µM (doses to about 46.1 µM), usual class: cytotoxic; 400,000 tested, 3.4% active; also: % is scaled to controls: 0 for no effect and ±100 for the full control effect; nearly all actives have a fitted effect of over 60% in size
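KB-V1 cells (P-gp-expressing MDR subline of KB-3-1) in phenol-red-free DMEM with 10% FBS were exposed to library compounds over a concentration series for 72 h at 37 degrees C. Viability read by CellTiter-Glo luminescence; concentration-effect curves fitted after normalization.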
SW480 rerep = DNA re-replication induction in SW480 cells; AID 624297; 340,000 tested, 1.8% active; SW480 DNA re-replication, Hoechst DNA content imaging, 48 h; Potency, µM (top dose mostly 46.1 µM), inactives show top-dose re-replication activation, usual class: activators; also: % of control where 0% means no effect; nearly all actives have a fitted effect of over 55% in size
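First, 250 cells per well were seeded. Next, compound or vehicle (23 nL) was pinned in, plates sat 48 hr at 37 C. Finally Hoechst was added for 40 min before fluorescence scanning.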
MCF10A rerep = induces DNA re-replication in MCF 10a normal breast cells; MCF 10A DNA re-replication, Hoechst nuclear intensity, 48 h; Potency, µM (highest dose often 46.1 µM), for inactives: at the highest dose activity, positive = re-replication, usual class: activators; 350,000 tested, 2.9% active; AID 624296; also: % of control where 0% means no effect; nearly all actives have a fitted effect of over 50% in size
Numbers without * were called inactive; i = inactive; u = inconclusive; x = not tested or not shown; [ ] = remark or other dose. The list is not random: actives were taken first. Their share in the collection is about 8.1%. Calls follow the shape of the dose curve; as a rule, active = well fitted curve in the direction sought with a large enough effect; inconclusive = small, poorly fitted or top-dose-only effect, or another doubt; inactive = no such curve, though single readings can be large; an effect the other way counts as inactive or inconclusive. Potency is read from the fitted curve at half-maximal effect.

SMILES	ELG1 DNA repair	KB-3-1 cytotox	KB-V1 cytotox	SW480 rerep	MCF10A rerep
Cc1ccc(Nc2nc3ccccc3nc2Nc2c(C)n(C)n(-c3ccccc3)c2=O)cc1	-16%	i	u	-4%	1.8µM*
COc1ccc(C(C)=O)cc1CSc1nnnn1-c1ccc(O)cc1	u	i	u	-16%	4%
COC(=O)c1ccc(NC(=O)COc2ccccc2C(=O)Nc2ccccc2)cc1	x	i	i	x	x
COC(=O)C[C@H]1C[C@H]2c3cc(NC(=O)Cc4ccncc4)ccc3O[C@H]2[C@@H](CO)O1	x	i	i	x	x
CC(C)(C)[C@H]1COC(=O)[C@H](NC(=O)OCC2c3ccccc3-c3ccccc32)C/C=C\C[C@@H](CC(=O)N(CCO)Cc2ccccc2)C(=O)N1	10µM*	i	i	12%	u
CCCc1cnc2c(c1SCC(=O)Nc1ccc(C)c(Cl)c1)c(=O)n(C)c(=O)n2C	x	i	u	x	x
O=C(COC(=O)c1cc(=O)[nH]c2ccccc12)NC(=O)c1ccccc1	4%	i	i	26µM*	-1%
COc1ccccc1NC1=C(N2CCCCC2)C(=O)c2ccccc2C1=O	1.8µM*	2.6µM*	i	4.6µM*	3.3µM*
COc1ccc(Nc2nnc(SCC(=O)NC(=O)Nc3ccc4c(c3)OCCO4)s2)cc1	0%	i	i	10µM*	13µM*
N#C/C(=C\c1ccc([N+](=O)[O-])o1)c1nc2ccccc2[nH]1	u	13µM*	i	u	3.7µM*
O=C(/C=C/c1cccc(F)c1)Nc1cc(S(=O)(=O)N2CCOCC2)ccc1N1CCCC1	-11%	i	i	x	-2%
COc1ccc(C(=O)Nc2ccccc2C(=O)NCc2ccco2)cc1OC	15µM*	i	u	-7%	u
CC(C)Cn1c(SCc2nc3ccccc3c(=O)[nH]2)nc2ccccc2c1=O	-2%	i	i	u	11µM*
CNc1oc(-c2ccc(COc3ccc(C)cc3)o2)nc1C#N	x	i	i	x	x
CCOC(=O)COc1ccc(F)cc1C(=O)c1ccn2nc(-c3ccc(Cl)cc3)cc2n1	x	i	u	x	x
O=C(Nc1ccc(F)c(Cl)c1)C1Cc2c(-c3ccccc3Oc3ccccc3)ccnc2O1 (configuration not stated)	x	i	i	x	x
COCCNC(=O)c1c(N)n(-c2cccc(C)c2)c2nc3ccccc3nc12	0%	i	i	13µM*	18µM*
CCN(CCCNC(=O)CCn1c(=S)[nH]c2cc3c(cc2c1=O)OCO3)c1cccc(C)c1	27%	i	i	u	1%
CCc1ccc(NC(=O)c2ccc(NC(=O)C3CCCO3)cc2)cc1 (configuration not stated)	8%	i	23µM*	-5%	3%
CCOc1cc(/C=N\Nc2ccc([N+](=O)[O-])cc2)ccc1OCC(=O)Nc1ccc(C)c(C)c1	u	i	i	u	16µM*
CCOc1ccc(NC(=O)CSc2ccc(-c3ccccn3)nn2)cc1	u	i	2.9µM*	-4%	-4%
CC(C)C[C@H](NC(=O)OC(C)(C)C)c1nnc(SCc2cccc(F)c2)o1	u	i	i	6%	7%
COc1ccc(Cc2noc(CN3CCN(Cc4cccc(Cl)c4)CC3)n2)cc1OC	23µM*	i	u	-7%	0%
CC(=O)OCCNc1cc(N2CCN(C)CC2)c2noc3c2c1C(=O)c1ccccc1-3	-16%	i	i	2%	11%
CCCN1C(=O)C(O)(CC(=O)c2cccc(OC)c2)c2ccccc21 (configuration not stated)	2%	i	i	u	3%
SMILES	ELG1 DNA repair	KB-3-1 cytotox	KB-V1 cytotox	SW480 rerep	MCF10A rerep
CC(=O)OCC1OC(OC2C[C@]3(C)C(CC(O)C4C([C@](C)(CCC=C(C)C)OC5OC(CO)C(O)C(O)C5O)CC[C@]43C)[C@@]3(C)CCC(O)C(C)(C)C23)C(O[C@@H]2OC(C)C(O)C(O)C2O)C(O)C1O (some centres not stated)	14%	i	i	-8%	0.52µM*
COc1ccc(NC(=S)N(CCCN2CCOCC2)Cc2cn(C)c3ccccc23)cc1	-26%	i	i	u	u
CCOc1cc2c(cc1OCC)CN(C(=O)c1cccc(S(=O)(=O)N3CCCC3)c1)CC2	u	i	i	3%	0%
CN(C)CCCN(C(=O)CCc1ccccc1)c1nc2ccc(Br)cc2s1	7%	u	23µM*	0%	u
COc1ccc(-c2cc(C(F)F)n3ncc(C(=O)n4ccnc4C)c3n2)cc1	-6%	i	i	u	16µM*
Cc1ccc(NC(=O)Cn2c(=O)ccc3cc(S(=O)(=O)N4CCCC4)ccc32)cc1C	x	i	i	x	x
CCn1cc(C(=O)NCCCOC)c(=O)c2cc(S(=O)(=O)N3CCCC3)ccc21	-4%	i	i	-5%	3%
COc1ccc(CNC(=O)c2cc(C)nc3c2c(C)nn3-c2cccc(Cl)c2C)cc1	x	i	i	x	x
CN(C)c1ccc(NC(=O)Nc2cccc(Cl)c2)cc1	u	i	13µM*	-1%	-2%
COc1cc(C(=O)Nc2cc3c(cc2N2CCCCC2)n(C)c(=O)n3C)cc(OC)c1OC	u	i	i	-2%	3%
O=C(Nc1cccnc1)c1sc(Nc2ccccc2)nc1-c1ccccc1	u	u	15µM*	13%	16µM*
Cc1ccc(CNC(=O)c2cc(NS(=O)(=O)c3ccc(C)cc3)ccn2)cc1	x	i	i	x	x
CCc1nc2c(OCC3COc4ccccc4O3)cccn2c1N(C)C(=O)c1ccccc1F (configuration not stated)	x	i	i	x	x
Cc1ccc(COc2cccc3c2CCN(Cc2ccc(F)cc2)C3=O)cc1	u	u	5.8µM*	16%	23%
CSCCC(NS(=O)(=O)c1ccc(Cl)cc1)C(=O)N1CCN(c2ccccc2)CC1 (configuration not stated)	x	i	15µM*	3%	-2%
CC1CCN(C(=O)CSc2nnc(-c3cccnc3)n2C2CCCCC2)CC1	-13%	i	i	-1%	0%
CCCn1c2ccccc2c2cnn(CC(=O)NCc3ccccc3Cl)c(=O)c21	x	i	i	x	x
O=C(Cn1ncc2c3ccccc3n(Cc3ccccc3)c2c1=O)N1CCN(c2ncccn2)CC1	u	u	5.2µM*	4%	16%
CC(=O)/C(=C/c1ccccc1)C(=O)Nc1ccccc1C	19%	u	i	22%	u
CC1CCCN(C(=O)c2cc3c(=O)n(C)c4ccccc4c3s2)C1 (configuration not stated)	x	i	i	x	x
CC1(C)N=C(N)N=C(N)N1CCCCc1ccccc1	x	1.5µM*	i	-9%	18%
O=C(NC(=S)Nc1cc(Cl)ccc1N1CCOCC1)c1ccccc1[N+](=O)[O-]	16µM*	i	i	0%	27%
CCOC(=O)C1CCCN(C(=O)Cn2c(=O)c3cccn3c3cccnc32)C1 (configuration not stated)	7%	i	i	-1%	7%
CCc1c(C)sc2c1CCN(C(=O)Nc1cc(Cl)c(OC)cc1OC)C2c1ccccc1 (configuration not stated)	x	i	i	x	x
